In PubChem BioAssay AID1159580 (chemical genetic matrix, 2015):
In all, about 5,500 compounds went through this assay and about 2,000 (36%) were called active. Roughly 18% stayed inconclusive and do not appear here. No stated cut-off is given here; in the data, active means normalized growth mostly below about 0.91 (no sharp cut-off); inconclusive means no clear call, values can overlap the other calls; inactive means mostly above about 0.92. The list shows a part of the results.

Assay: chemical genetic growth profiling, strain panel (AID 1159580);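 further: tested at 20 µM; growth read once vehicle control cultures reached saturation at 30 °C; 1 = growth at the plate median or of vehicle wells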
Details: growth OD
[1] = S. cerevisiae deletion strains, locus YAL013W, strain DEP1, stronger effect = lower value
[2] = S. cerevisiae deletion strains, locus YDR150W, strain NUM1, stronger effect = lower value
[3] = S. cerevisiae deletion strains, locus YGR229C, strain SMI1, stronger effect = lower value
[4] = S. cerevisiae deletion strains, locus YNL153C, strain GIM3, stronger effect = lower value
[5] = S. cerevisiae deletion strains, locus YNL322C, strain KRE1, stronger effect = lower value
[6] = S. cerevisiae deletion strains, locus YBR229C, strain ROT2, stronger effect = lower value
[7] = S. cerevisiae deletion strains, locus YDL101C, strain DUN1, stronger effect = lower value
[8] = S. cerevisiae deletion strains, locus YEL061C, strain CIN8, stronger effect = lower value
[9] = S. cerevisiae deletion strains, locus YGR078C, strain PAC10, stronger effect = lower value
[10] = S. cerevisiae deletion strains, locus YHR030C, strain SLT2, stronger effect = lower value
[11] = S. cerevisiae deletion strains, locus YHR087W, strain rtc3, stronger effect = lower value
[12] = S. cerevisiae deletion strains, locus YJR043C, strain POL32, stronger effect = lower value
[13] = S. cerevisiae deletion strains, locus YJR075W, strain HOC1, stronger effect = lower value
[14] = S. cerevisiae deletion strains, locus YKL190W, strain CNB1, stronger effect = lower value
[15] = S. cerevisiae deletion strains, locus YLR039C, strain RIC1, stronger effect = lower value
[16] = S. cerevisiae deletion strains, locus YLR058C, strain SHM2 (second series), stronger effect = lower value
[17] = S. cerevisiae deletion strains, locus YLR085C, strain ARP6, stronger effect = lower value
[18] = S. cerevisiae deletion strains, locus YLR262C, strain YPT6, stronger effect = lower value
[19] = S. cerevisiae deletion strains, locus YML094W, strain GIM5, stronger effect = lower value
[20] = S. cerevisiae deletion strains, locus YMR219W, strain ESC1, stronger effect = lower value
[21] = S. cerevisiae deletion strains, locus YMR263W, strain SAP30, stronger effect = lower value
[22] = S. cerevisiae deletion strains, locus YMR307W, strain GAS1, stronger effect = lower value
[23] = S. cerevisiae deletion strains, locus YNL128W, strain TEP1, stronger effect = lower value
[24] = S. cerevisiae deletion strains, locus YNL298W, strain CLA4 (second series), stronger effect = lower value
[25] = S. cerevisiae deletion strains, locus YNR030W, strain Alg12, stronger effect = lower value
[26] = S. cerevisiae deletion strains, locus YPL055C, strain LGE1, stronger effect = lower value
[27] = S. cerevisiae deletion strains, locus YPL241C, strain CIN2, stronger effect = lower value
[28] = S. cerevisiae deletion strains, locus YPR135W, strain CTF4, stronger effect = lower value
[29] = S. cerevisiae strains, strain wild type, stronger effect = lower value

Measured: normalized growth

Clc1ccc(N2CC3CCC(C2)N3)nn1
inactive: [1] 1.04 | S. cerevisiae deletion strains, locus YAL040C, strain CLN3, stronger effect = lower value 1.01 | S. cerevisiae deletion strains, locus YCL061C, strain MRC1 (second series), stronger effect = lower value 1.01 | [2] 1 | S. cerevisiae deletion strains, locus YDR363W, strain ESC2, stronger effect = lower value 1.01 | S. cerevisiae deletion strains, locus YER002W, strain NOP16, stronger effect = lower value 1 | [3] 1.03 | [4] 1.01 | S. cerevisiae deletion strains, locus YNL175C, strain NOP13, stronger effect = lower value 0.995 | S. cerevisiae deletion strains, locus YNL197C, strain WHI3, stronger effect = lower value 1 | S. cerevisiae deletion strains, locus YNL224C, strain SQS1, stronger effect = lower value 1 | [5] 1.04 | S. cerevisiae deletion strains, locus YOR083W, strain WHI5 (second series), stronger effect = lower value 0.959

CCOC(=O)N/N=C\c1cccs1
inactive: [1] 0.995 | [6] 1 | [7] 0.982 | [2] 0.996 | [8] 1 | [9] 1 | [10] 1.05 | [11] 0.992 | [12] 0.984 | [13] 0.972 | [14] 1.01 | [15] 1.07 | [16] 1.02 | [17] 1.01 | [18] 1.05 | [19] 0.996 | [20] 1 | [21] 0.997 | [22] 1.02 | [23] 1 | [4] 0.996 | [24] 1.03 | [5] 1.01 | [25] 1 | [26] 1.01 | [27] 0.993 | [28] 0.948 | [29] 1.01

NC(=S)N/N=C\c1ccccc1
inactive: [1] 0.991 | [6] 1.02 | [7] 0.987 | [2] 0.963 | [9] 1.02 | [10] 0.823 | [11] 1.06 | [12] 1 | [13] 1.04 | [14] 0.973 | [15] 1.13 | [16] 1.01 | [18] 1.08 | [19] 0.872 | [20] 1 | [21] 0.982 | [4] 0.971 | [5] 1.03 | [25] 0.925 | [26] 0.872 | [27] 0.983 | [28] 0.886 | [29] 0.974
active: [8] 0.902 | [17] 0.301 | [22] 0.579 | [24] 0.836

NC(=S)N/N=C\c1cccs1
active: [13] 0.829 | [17] 0.562 | [20] 0.873 | [4] 0.898 | [25] 0.737
inactive: [1] 0.984 | [6] 0.96 | [7] 0.979 | [2] 0.962 | [8] 0.945 | [9] 0.98 | [3] 1.01 | [10] 0.992 | [11] 1.02 | [12] 0.973 | [14] 1 | [15] 1.11 | [16] 1 | [18] 1.08 | [19] 0.92 | [21] 0.997 | [23] 1 | [24] 0.955 | [5] 1.02 | [26] 0.915 | [27] 1.06 | [28] 1.02 | [29] 1

O=C(N/N=C\c1cccs1)c1ccccc1CO
inactive: [1] 0.998 | [6] 1.01 | [7] 0.997 | S. cerevisiae deletion strains, locus YDL134C, strain PPH21, stronger effect = lower value 1 | [2] 1 | [8] 0.994 | [9] 0.994 | [3] 1 | [10] 1 | [11] 1 | S. cerevisiae deletion strains, locus YJL187C, strain SWE1, stronger effect = lower value 0.989 | [12] 0.999 | [13] 0.995 | [15] 0.999 | [16] 1.01 | [17] 0.996 | [18] 1.04 | [19] 0.986 | [20] 1 | [21] 0.997 | [22] 1 | [23] 1.01 | [4] 0.99 | [24] 1 | [5] 0.996 | [25] 1.01 | S. cerevisiae deletion strains, locus YOL006C, strain TOP1, stronger effect = lower value 0.994 | [26] 1.01 | [27] 0.992 | [28] 1.04

O=[N+]([O-])c1ccccc1CS(=O)(=O)c1nc2ccccc2s1
active: S. cerevisiae deletion strains, locus YAR019C, strain CDC15, stronger effect = lower value 0.862 | S. cerevisiae deletion strains, locus YBL105C, strain PKC1, stronger effect = lower value 0.895 | S. cerevisiae deletion strains, locus YBR135W, strain CKS1, stronger effect = lower value 0.89 | S. cerevisiae deletion strains, locus YBR136W, strain MEC1, stronger effect = lower value 0.883 | S. cerevisiae deletion strains, locus YBR160W, strain CDC28, stronger effect = lower value 0.886 | S. cerevisiae deletion strains, locus YDL017W, strain CDC7, stronger effect = lower value 0.894 | S. cerevisiae deletion strains, locus YDL028C, strain MPS1, stronger effect = lower value 0.892 | [7] 0.889 | S. cerevisiae deletion strains, locus YDL108W, strain KIN28, stronger effect = lower value 0.889 | S. cerevisiae deletion strains, locus YDL132W, strain cdc53, stronger effect = lower value 0.828 | S. cerevisiae deletion strains, locus YDR052C, strain DBF4, stronger effect = lower value 0.87 | S. cerevisiae deletion strains, locus YDR054C, strain cdc34, stronger effect = lower value 0.855 | S. cerevisiae deletion strains, locus YDR226W, strain ADK1, stronger effect = lower value 0.878 | S. cerevisiae deletion strains, locus YFL009W, strain cdc4, stronger effect = lower value 0.855 | S. cerevisiae deletion strains, locus YFL029C, strain CAK1, stronger effect = lower value 0.849 | S. cerevisiae deletion strains, locus YFR028C, strain CDC14, stronger effect = lower value 0.863 | [10] 0.671 | S. cerevisiae deletion strains, locus YJR016C, strain ILV3, stronger effect = lower value 0.871 | S. cerevisiae deletion strains, locus YKL048C, strain ELM1, stronger effect = lower value 0.755 | S. cerevisiae deletion strains, locus YKL193C, strain SDS22, stronger effect = lower value 0.864 | S. cerevisiae deletion strains, locus YKL203C, strain TOR2, stronger effect = lower value 0.711 | S. cerevisiae deletion strains, locus YLR403W, strain SFP1, stronger effect = lower value 0.503 | S. cerevisiae deletion strains, locus YMR277W, strain FCP1, stronger effect = lower value 0.852 | S. cerevisiae deletion strains, locus YNL006W, strain LST8, stronger effect = lower value 0.894 | S. cerevisiae deletion strains, locus YNL161W, strain CBK1, stronger effect = lower value 0.885 | S. cerevisiae deletion strains, locus YNL207W, strain RIO2, stronger effect = lower value 0.852 | S. cerevisiae deletion strains, locus YNL222W, strain SSU72, stronger effect = lower value 0.886 | S. cerevisiae deletion strains, locus YOL078W, strain AVO1, stronger effect = lower value 0.834 | S. cerevisiae deletion strains, locus YOR329C, strain SCD5, stronger effect = lower value 0.896 | S. cerevisiae deletion strains, locus YPL209C, strain IPL1, stronger effect = lower value 0.882 | S. cerevisiae deletion strains, locus YPR025C, strain CCL1, stronger effect = lower value 0.892 | S. cerevisiae deletion strains, strain TSCII, stronger effect = lower value 0.848
inactive: S. cerevisiae deletion strains, locus YDL214C, strain PRR2, stronger effect = lower value 0.884 | S. cerevisiae deletion strains, locus YDR477W, strain SNF1, stronger effect = lower value 0.728 | S. cerevisiae deletion strains, locus YER123W, strain YCK3, stronger effect = lower value 0.821 | S. cerevisiae deletion strains, locus YER133W, strain GLC7, stronger effect = lower value 0.773 | S. cerevisiae deletion strains, locus YFR003C, strain YPI1, stronger effect = lower value 0.904 | S. cerevisiae deletion strains, locus YFR019W, strain FAB1, stronger effect = lower value 0.933 | S. cerevisiae deletion strains, locus YGR040W, strain KSS1, stronger effect = lower value 0.791 | S. cerevisiae deletion strains, locus YGR052W, strain FMP48, stronger effect = lower value 0.835 | S. cerevisiae deletion strains, locus YGR092W, strain DBF2, stronger effect = lower value 0.537 | S. cerevisiae deletion strains, locus YHR079C, strain IRE1, stronger effect = lower value 0.946 | S. cerevisiae deletion strains, locus YHR082C, strain KSP1, stronger effect = lower value 0.949 | S. cerevisiae deletion strains, locus YHR205W, strain SCH9, stronger effect = lower value 0.933 | S. cerevisiae deletion strains, locus YIL147C, strain SLN1, stronger effect = lower value 0.894 | S. cerevisiae deletion strains, locus YJL095W, strain BCK1, stronger effect = lower value 0.616 | S. cerevisiae deletion strains, locus YJL128C, strain PBS2, stronger effect = lower value 0.953 | S. cerevisiae deletion strains, locus YJL157C, strain FAR1, stronger effect = lower value 0.867 | S. cerevisiae deletion strains, locus YJR066W, strain TOR1 (second series), stronger effect = lower value 0.832 | S. cerevisiae deletion strains, locus YJR066W, strain TOR1, stronger effect = lower value 0.753 | S. cerevisiae deletion strains, locus YKL067W, strain YNK1, stronger effect = lower value 0.921 | S. cerevisiae deletion strains, locus YKL101W, strain HSL1, stronger effect = lower value 0.902 | S. cerevisiae deletion strains, locus YLR113W, strain HOG1, stronger effect = lower value 0.887 | S. cerevisiae deletion strains, locus YLR133W, strain CKI1, stronger effect = lower value 0.916 | S. cerevisiae deletion strains, locus YML070W, strain DAK1, stronger effect = lower value 0.881 | S. cerevisiae deletion strains, locus YMR001C, strain CDC5, stronger effect = lower value 0.891 | S. cerevisiae deletion strains, locus YMR205C, strain PFK2 (second series), stronger effect = lower value 0.91 | S. cerevisiae deletion strains, locus YNL020C, strain ARK1, stronger effect = lower value 0.918 | S. cerevisiae deletion strains, locus YNL183C, strain NPR1, stronger effect = lower value 0.871 | S. cerevisiae deletion strains, locus YNL307C, strain MCK1 (second series), stronger effect = lower value 0.655 | S. cerevisiae deletion strains, locus YOL136C, strain PFK27, stronger effect = lower value 0.843 | S. cerevisiae deletion strains, locus YOR061W, strain CKA2, stronger effect = lower value 0.908 | S. cerevisiae deletion strains, locus YOR119C, strain RIO1, stronger effect = lower value 0.734 | S. cerevisiae deletion strains, locus YOR231W, strain MKK1, stronger effect = lower value 0.91 | S. cerevisiae deletion strains, locus YPL031C, strain PHO85, stronger effect = lower value 0.704 | S. cerevisiae deletion strains, locus YPL153C, strain RAD53, stronger effect = lower value 0.764 | S. cerevisiae deletion strains, locus YPL204W, strain HRR25, stronger effect = lower value 0.678 | S. cerevisiae deletion strains, locus YPL256C, strain CLN2, stronger effect = lower value 1.08 | S. cerevisiae deletion strains, locus YPR106W, strain ISR1, stronger effect = lower value 0.966 | S. cerevisiae deletion strains, locus YPR111W, strain DBF20, stronger effect = lower value 0.952 | S. cerevisiae deletion strains, strain NNK1, stronger effect = lower value 0.93
